Active and inactive are the calls of the source. How the source made its calls: active means hit-call score of the fitted dose curve at least 0.9, where 1 is the maximum; inactive means score below 0.9.
Read-out: Interleukin-1 alpha (IL1a), IL1A (gene 3552)
Test: BSK_LPS_IL1a: BioMAP Diversity Plus: LPS Assay for Interleukin-1 alpha (IL1a) Biomarker Activity (AID 2283080)
Settings: primary human HUVEC with PBMC; actives raise or lower the signal
Experimental: BSK_LPS is a cell-based, multiplexed-readout assay that uses umbilical vein endothelium and peripheral blood mononuclear cells, a human vascular primary cell co-culture, with measurements taken at 24 hours after chemical dosing in a 96-well plate.BSK_LPS_IL1a is an assay component measured in the BSK_LPS assay. It measures IL-a antibody related to regulation of gene expression using ELISA technology.Data from the assay component BSK_LPS_IL1a was analyzed into 1 assay endpoint. This assay endpoint, BSK_LPS_IL1a, was analyzed with bidirectional fitting relative to DMSO as the negative control and baseline of activity. Using a type of binding reporter, gain or loss-of-signal activity can be used to understand changes in the signaling as they relate to the gene IL1A. Furthermore, this assay endpoint can be referred to as a primary readout, because this assay has produced multiple assay endpoints where this one serves a signaling function. To generalize the intended target to other relatable targets, this assay endpoint is annotated to the cytokine intended target family, where the subfamily is interleukins.
The levels of cell surface (or secreted, indicated by the prefix "s") biomarker endpoints were measured by ELISA. Overt cytotoxicity to cells in confluent adherent cultures (all systems other than the BT system) was assessed by measuring total protein levels using sulforhodamine B (SRB) staining in parallel cultures at the time of biomarker measurements, indicated as SRB endpoints. For proliferation assays for adherent cell types, individual cell types are cultured at sub-confluence and relative cell numbers quantified by SRB staining at time points optimized for each system (48 h: 3C and CASM3C systems; 72 h: BT and HDF3CGF systems; 96 h: SAg system). SRB was performed by staining cells with 0.1% SRB after fixation with 10% TCA and reading wells at 560 nm.Viability and proliferation of PBMC (T cells) was quantified by Alamar Blue reduction for the SAg and BT systems. For PBMC viability (referred to as PBMC Cytotoxicity within the assay endpoint names), cells were plated (75,000/well in a 96-well plate) and then chemical samples added for 1 h before addition of activators, SEB and TSST-1 (20 ng/mL final concentration each). Cells were incubated for 90 h. Then, Alamar Blue (20 uL/well) (Invitrogen, Cat DAL1100) was added for 6 h, and the plates were read with a fluorescence microplate reader at 546/580 nm (excitation/emission). For PBMC proliferation, cells were plated and activated as above but incubated for only 16 h prior to addition of Alamar Blue. Plates were read after 6 h.

| Compound | outcome | AC50 |
| --- | --- | --- |
| CN(C)C(=O)Nc1ccc(Oc2ccc(Cl)cc2)cc1 | inactive |  |
| CC1(C)CCC[C@]2(C)[C@H]3CCO[C@]3(C)CC[C@@H]12 | inactive |  |
| CC(CN=Cc1ccccc1O)N=Cc1ccccc1O (stereo not given) | inactive |  |
| CCN(CC)C(=O)N(CC)CC | inactive |  |
| C=C(C)C(=O)OCCOCCOCCOC(=O)C(=C)C | inactive |  |
| CCC(C)c1cc([N+](=O)[O-])cc([N+](=O)[O-])c1OC(=O)OC(C)C (stereo not given) |  | 29.5 µM (active) |
| CC(=O)c1c(C)c([N+](=O)[O-])c(C(C)(C)C)c([N+](=O)[O-])c1C | inactive |  |
| Clc1cc(Cl)c(-c2c(Cl)c(Cl)cc(Cl)c2Cl)cc1Cl |  | 12.5 µM (active) |
| O=C1c2ccccc2C(=O)c2c(O)ccc(O)c21 | inactive |  |
| C[C@@H]1CCN(C(=O)[C@H](CCCN=C(N)N)NS(=O)(=O)c2cccc3c2NC[C@H](C)C3)[C@@H](C(=O)O)C1 | inactive |  |
| COc1ccc(OC)c(N=Nc2c(O)ccc3ccccc23)c1 |  | 6.45 µM (active) |
| C1=CC2C3C=CC(C3)C2C1 (stereo not given) | inactive |  |
| IC(I)I | inactive |  |
| C=CC(C)(O)CCC=C(C)C (stereo not given) | inactive |  |
| O=C1OC2(c3ccccc31)c1ccc(O)c(Br)c1Oc1c2ccc(O)c1Br |  | 20 µM (active) |
| CS(=O)(=O)OCCCCOS(C)(=O)=O | inactive |  |
| C=C(C)C(=O)OCCOCCOCCOCCOC(=O)C(=C)C | inactive |  |
| CN(c1nccc(=O)[nH]1)C1CCN(c2nc3ccccc3n2Cc2ccc(F)cc2)CC1 | inactive |  |
| COc1cc(Cl)c(OC)cc1N | inactive |  |
| c1ccc(Oc2ccccc2)cc1 | inactive |  |

| Compound | outcome | AC50 |
| --- | --- | --- |
| CCCCOC(=O)CCCCCCCC(=O)OCCCC | inactive |  |
| CCCCCCC(CO)CCCC (stereo not given) | inactive |  |
| COc1ccc(CCN2CCC(Nc3nc4ccccc4n3Cc3ccc(F)cc3)CC2)cc1 | inactive |  |
| CC(=O)C1(C)CC2=C(CCCC2(C)C)CC1C (stereo not given) |  | 5.8 µM (active) |
| CC=Cc1ccc(OCC)c(O)c1 | inactive |  |
| CC1(C)C2=CCCC(C)(C)[C@]23CC[C@H]1C3 | inactive |  |
| C=C(C)C(=O)OCC(CC)(COC(=O)C(=C)C)COC(=O)C(=C)C | inactive |  |
| CC(=O)Nc1ccc(C(=O)CCl)cc1 |  | 4.52 µM (active) |
| CC(C)(C)CC(C)(C)c1ccc(OCCOCC[N+](C)(C)Cc2ccccc2)cc1 |  | 5 µM (active) |
| CN(C)C(=S)SC(=S)N(C)C | inactive |  |
| CCCCCCCCCCCCCCCC(=O)OC/C=C(C)/C=C/C=C(C)/C=C/C1=C(C)CCCC1(C)C | inactive |  |
| CC(C=O)Cc1ccc(C(C)(C)C)cc1 (stereo not given) |  | 35.8 µM (active) |
| Cc1cc(CCC(=O)OCCOCCOCCOC(=O)CCc2cc(C)c(O)c(C(C)(C)C)c2)cc(C(C)(C)C)c1O | inactive |  |
| CCCCN(CCCC)C(=O)N(CCCC)CCCC |  | 20 µM (active) |
| CC(C)(N=C=O)c1cccc(C(C)(C)N=C=O)c1 | inactive |  |
| CCOC(=O)C(C#N)=C(c1ccccc1)c1ccccc1 | inactive |  |
| Oc1c(Cl)cc(Cl)c(Cl)c1Cc1c(O)c(Cl)cc(Cl)c1Cl |  | 9.2 µM (active) |
| c1ccc(CCc2ccccc2)cc1 |  | 32.7 µM (active) |
| O=CN1CCOCC1 | inactive |  |
| O=C(Nc1ccc2c(O)c(N=Nc3ccc(N=Nc4ccc(S(=O)(=O)O)cc4)cc3)c(S(=O)(=O)O)cc2c1)c1ccccc1 | inactive |  |

From PubChem BioAssay (EPA / NIEHS)
